# In PubChem BioAssay (EPA / NIEHS):
# The source made the active and inactive calls. The calls were made as follows: active = hit-call score of the fitted dose curve at least 0.9, where 1 is the maximum; inactive = score below 0.9.
# Key:
# [1] = read-out: Urokinase-type plasminogen activator receptor (uPAR), PLAUR (gene 5329); experiment: BSK_4H_uPAR: BioMAP Diversity Plus: 4H Assay for Urokinase-type plasminogen activator receptor (uPAR) Biomarker Activity (AID 2283030); details: primary human endothelial cells (HUVEC); actives raise or lower the signal
# Procedure, shortened: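 uPAR level read by ELISA on HUVEC cultures (BioMAP 4H) 24 h post-dosing, analyzed for gain or loss relative to DMSO. Parallel SRB staining assessed overt cytotoxicity.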
# [2] = read-out: Vascular endothelial growth factor receptor 2 (Homo sapiens) (UniProt P35968); experiment: BSK_4H_VEGFRII: BioMAP Diversity Plus: 4H Assay for Vascular endothelial growth factor receptor 2 (VEGFR2) Biomarker Activity (AID 2283031); details: primary human endothelial cells (HUVEC); actives raise or lower the signal
# Procedure, shortened: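 Measured by ELISA after 24 h of compound treatment: VEGFR2 on primary human umbilical vein endothelial cells, fitted in both directions relative to DMSO. Parallel cultures received SRB staining (560 nm) for overt cytotoxicity.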
# [3] = read-out: Human Leukocyte Antigen - DR isotype (HLADR), HLA-DRA (gene 3122); experiment: BSK_BE3C_HLADR: BioMAP Diversity Plus: BE3C Assay for Human Leukocyte Antigen - DR isotype (HLADR) Biomarker Activity (AID 2283032); details: primary human bronchial epithelial cells; actives raise or lower the signal
# Procedure, shortened: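 Signal came from an ELISA for HLA-DR in human bronchial epithelial primary cells harvested 24 h after treatment; gain- and loss-of-signal fitting used DMSO controls as reference.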
# [4] = read-out: Vascular cell adhesion molecule 1 (VCAM1), VCAM1 (gene 7412); experiment: BSK_4H_VCAM1: BioMAP Diversity Plus: 4H Assay for Vascular cell adhesion molecule 1 (VCAM1) Biomarker Activity (AID 2283033); details: primary human endothelial cells (HUVEC); actives raise or lower the signal;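 also: cell-surface VCAM-1 protein measured by ELISA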
# Procedure, shortened: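 Endpoint derived from bidirectional fitting against DMSO controls of VCAM-1 ELISA signal in umbilical vein endothelial cells sampled at 24 h following treatment.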
# [5] = read-out: Interferon-gamma inducible Protein 10 (IP10), CXCL10 (gene 3627); experiment: BSK_BE3C_IP10: BioMAP Diversity Plus: BE3C Assay for Interferon-gamma inducible Protein 10 (IP10) Biomarker Activity (AID 2283034); details: primary human bronchial epithelial cells; actives raise or lower the signal
# Procedure, shortened: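 Using primary human bronchial epithelial cultures, the assay captures IP-10 by ELISA one day (24 h) after exposure. Parallel SRB staining of total protein flags overt cytotoxicity. Fits run bidirectionally relative to DMSO.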
# [6] = read-out: Monokine induced gamma interferon (MIG), CXCL9 (gene 4283); experiment: BSK_BE3C_MIG: BioMAP Diversity Plus: BE3C Assay for Monokine induced gamma interferon (MIG) Biomarker Activity (AID 2283035); details: primary human bronchial epithelial cells; actives raise or lower the signal;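 also: MIG protein measured by ELISA in BE3C cultures after 24 h of dosing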
# Procedure, shortened: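 MIG level was determined by ELISA after 24 h chemical treatment of primary human bronchial epithelial cells. Values were fitted bidirectionally with DMSO as the negative control and activity baseline.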
# [7] = read-out: Transforming growth factor beta 1 (TGFb1), TGFB1 (gene 7040); experiment: BSK_BE3C_TGFb1: BioMAP Diversity Plus: BE3C Assay for Transforming growth factor beta 1 (TGFb1) Biomarker Activity (AID 2283036;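 also: TGF-b1 protein level measured by ELISA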); details: primary human bronchial epithelial cells; actives raise or lower the signal
# Procedure, shortened: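 In this human primary bronchial epithelial system, an ELISA quantified TGF-b1 one day after dosing. Endpoint changes in either direction were fitted relative to DMSO.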
# [8] = read-out: Plasminogen activator inhibitor-1 (PAI1), SERPINE1 (gene 5054); experiment: BSK_BE3C_PAI1: BioMAP Diversity Plus: BE3C Assay for Plasminogen activator inhibitor-1 (PAI1) Biomarker Activity (AID 2283037); details: primary human bronchial epithelial cells; actives raise or lower the signal
# Procedure, shortened: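 PAI-1 biomarker levels in treated human bronchial epithelial cells are determined by ELISA at 24 h. Both increases and decreases relative to DMSO are fitted.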
# [9] = read-out: urokinase plasminogen activator (uPA), PLAU (gene 5328); experiment: BSK_BE3C_uPA: BioMAP Diversity Plus: BE3C Assay for urokinase plasminogen activator (uPA) Biomarker Activity (AID 2283038); details: primary human bronchial epithelial cells; actives raise or lower the signal;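 also: uPA protein level quantified by ELISA in cell cultures; uPA read one day after compound addition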
# Procedure, shortened: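 ELISA for uPA on human primary bronchial epithelial cultures 24 h post-treatment, gain or loss against DMSO. Parallel SRB staining (0.1% after 10% TCA fixation, 560 nm) assessed overt cytotoxicity.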
# [10] = read-out: Urokinase-type plasminogen activator receptor (uPAR), PLAUR (gene 5329); experiment: BSK_BE3C_uPAR: BioMAP Diversity Plus: BE3C Assay for Urokinase-type plasminogen activator receptor (uPAR) Biomarker Activity (AID 2283039); details: primary human bronchial epithelial cells; actives raise or lower the signal;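 also: uPAR protein level measured by ELISA on the cells; cells exposed to compound for one day before measurement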
# Procedure, shortened: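 A uPAR ELISA serves as the readout, taken 24 h after treating primary human bronchial epithelial cells. Responses in either direction are fitted against DMSO, which defines baseline activity.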
# [11] = read-out: Interleukin-6 (IL6), IL6 (gene 3569); experiment: BSK_CASM3C_IL6: BioMAP Diversity Plus: CASM3C Assay for Interleukin-6 (IL6) Biomarker Activity for (AID 2283040); details: primary human coronary artery smooth muscle cells; actives raise or lower the signal
# [12] = read-out: Tissue plasminogen activator (tPA), PLAT (gene 5327); experiment: BSK_BE3C_tPA: BioMAP Diversity Plus: BE3C Assay for Tissue plasminogen activator (tPA) Biomarker Activity (AID 2283041); details: primary human bronchial epithelial cells; actives raise or lower the signal;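 also: tPA level quantified by ELISA one day after compound addition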
# Procedure, shortened: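 Bidirectional curve fitting relative to DMSO defined activity, with tPA detected by ELISA in chemically treated human bronchial epithelial primary cells at 24 hours.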
# [13] = read-out: Interleukin-8 (IL8), CXCL8 (gene 3576); experiment: BSK_CASM3C_IL8: BioMAP Diversity Plus: CASM3C Assay for Interleukin-8 (IL8) Biomarker Activity (AID 2283042); details: primary human coronary artery smooth muscle cells; actives raise or lower the signal;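 also: IL-8 protein level quantified by ELISA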
# [14] = read-out: Human Leukocyte Antigen - DR isotype (HLADR), HLA-DRA (gene 3122); experiment: BSK_CASM3C_HLADR: BioMAP Diversity Plus: CASM3C Assay for Human Leukocyte Antigen - DR isotype (HLADR) Biomarker Activity (AID 2283043); details: primary human coronary artery smooth muscle cells; actives raise or lower the signal;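 also: cell-surface HLA-DR protein level quantified by ELISA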
# [15] = read-out: Macrophage colony-stimulating factor (MCSF), CSF1 (gene 1435); experiment: BSK_CASM3C_MCSF: BioMAP Diversity Plus: CASM3C Assay for Macrophage colony-stimulating factor (MCSF) Biomarker Activity (AID 2283044); details: primary human coronary artery smooth muscle cells; actives raise or lower the signal;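 also: M-CSF protein amount quantified by ELISA after 24 h exposure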
# [16] = read-out: Low-density lipoprotein receptor (LDLR), LDLR (gene 3949); experiment: BSK_CASM3C_LDLR: BioMAP Diversity Plus: CASM3C Assay for Low-density lipoprotein receptor (LDLR) Biomarker Activity (AID 2283045); details: primary human coronary artery smooth muscle cells; actives raise or lower the signal;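 also: LDLR protein level on the cell surface quantified by ELISA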
# [17] = read-out: Monocyte Chemoattractant Protein-1 (MCP1), CCL2 (gene 6347); experiment: BSK_CASM3C_MCP1: BioMAP Diversity Plus: CASM3C Assay for Monocyte Chemoattractant Protein-1 (MCP1) Biomarker Activity (AID 2283046); details: primary human coronary artery smooth muscle cells; actives raise or lower the signal;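 also: MCP-1 level quantified by ELISA 24 h after dosing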
# [18] = BSK_CASM3C_Proliferation: Cell Proliferation Assessment in the BioMAP Diversity Plus: CASM3C Assay (AID 2283047); details: primary human coronary artery smooth muscle cells;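 also: sulforhodamine B total protein stain as relative cell number at 560 nm; sub-confluent cells exposed 48 h before staining; fitted both ways against DMSO so gain or loss of cell number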
# [19] = read-out: Monokine induced gamma interferon (MIG), CXCL9 (gene 4283); experiment: BSK_CASM3C_MIG: BioMAP Diversity Plus: CASM3C Assay for Monokine induced gamma interferon (MIG) Biomarker Activity (AID 2283048); details: primary human coronary artery smooth muscle cells; actives raise or lower the signal;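 also: MIG protein level measured by ELISA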
# [20] = read-out: serum amyloid A (SAA), SAA1 (gene 6288); experiment: BSK_CASM3C_SAA: BioMAP Diversity Plus: CASM3C Assay for serum amyloid A (SAA) Biomarker Activity (AID 2283049); details: primary human coronary artery smooth muscle cells; actives raise or lower the signal;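 also: SAA protein level quantified by ELISA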
smiles,measurement,setting,value
CSc1nc(NC(C)C)nc(NC(C)C)n1,outcome,[1],inactive
same,outcome,[2],inactive
same,outcome,[3],inactive
same,outcome,[4],inactive
same,outcome,[5],inactive
same,outcome,[6],inactive
same,outcome,[7],inactive
same,outcome,[8],inactive
same,outcome,[9],inactive
same,outcome,[10],inactive
same,outcome,[11],inactive
same,outcome,[12],inactive
same,outcome,[13],inactive
same,outcome,[14],inactive
same,outcome,[15],inactive
same,outcome,[16],inactive
same,outcome,[17],inactive
same,outcome,[18],inactive
same,outcome,[19],inactive
same,outcome,[20],inactive
CCc1cnc(C2=NC(C)(C(C)C)C(=O)N2)c(C(=O)O)c1 (configuration not stated),outcome,[1],inactive
same,outcome,[2],inactive
same,outcome,[3],inactive
same,outcome,[4],inactive
same,outcome,[5],inactive
same,outcome,[6],inactive
same,outcome,[7],inactive
same,outcome,[8],inactive
same,outcome,[9],inactive
same,outcome,[11],inactive
same,outcome,[12],inactive
same,outcome,[13],inactive
same,outcome,[14],inactive
same,outcome,[15],inactive
same,outcome,[16],inactive
same,outcome,[17],inactive
same,outcome,[18],inactive
same,outcome,[19],inactive
same,outcome,[20],inactive
COP(=O)(OC)SCn1c(=O)oc2cc(Cl)cnc21,outcome,[1],inactive
same,outcome,[2],inactive
same,AC50,[3],22 µM (active)
same,outcome,[4],inactive
same,AC50,[5],31.2 µM (active)
same,outcome,[6],inactive
same,outcome,[7],inactive
same,outcome,[8],inactive
same,outcome,[9],inactive
same,outcome,[10],inactive
same,outcome,[11],inactive
same,outcome,[12],inactive
same,outcome,[13],inactive
same,outcome,[14],inactive
same,AC50,[15],9.42 µM (active)
same,outcome,[16],inactive
same,AC50,[17],20 µM (active)
same,AC50,[18],21.5 µM (active)
same,AC50,[19],38.8 µM (active)
same,outcome,[20],inactive
CCNc1nc(Cl)nc(NC(C)(C)C#N)n1,outcome,[1],inactive
same,outcome,[2],inactive
same,outcome,[3],inactive
same,outcome,[4],inactive
same,outcome,[5],inactive
same,outcome,[6],inactive
same,outcome,[7],inactive
same,outcome,[8],inactive
same,outcome,[9],inactive
same,outcome,[10],inactive
same,outcome,[11],inactive
same,outcome,[12],inactive
same,outcome,[13],inactive
same,AC50,[14],9.89 µM (active)
same,outcome,[15],inactive
same,outcome,[16],inactive
same,outcome,[17],inactive
same,outcome,[18],inactive
same,outcome,[19],inactive
same,outcome,[20],inactive
CCCOc1nn(C(=O)NS(=O)(=O)c2ccccc2C(=O)OC)c(=O)n1C,outcome,[1],inactive
same,outcome,[2],inactive
same,outcome,[3],inactive
same,outcome,[4],inactive
same,outcome,[5],inactive
same,outcome,[6],inactive
same,outcome,[7],inactive
same,outcome,[8],inactive
same,outcome,[9],inactive
same,outcome,[11],inactive
same,outcome,[12],inactive
same,outcome,[13],inactive
same,outcome,[14],inactive
same,outcome,[15],inactive
same,outcome,[16],inactive
same,outcome,[17],inactive
same,outcome,[18],inactive
same,outcome,[19],inactive
same,outcome,[20],inactive
CCOP(=O)(OCC)Oc1cc(C)nc(C(C)C)n1,outcome,[1],inactive
same,outcome,[2],inactive
same,outcome,[3],inactive
same,outcome,[4],inactive
same,outcome,[5],inactive
same,outcome,[6],inactive
same,outcome,[7],inactive
same,outcome,[8],inactive
same,outcome,[9],inactive
same,outcome,[11],inactive
same,outcome,[12],inactive
same,outcome,[13],inactive
same,outcome,[14],inactive
same,outcome,[15],inactive
same,AC50,[16],20 µM (active)
same,outcome,[17],inactive
same,outcome,[18],inactive
same,outcome,[19],inactive
same,outcome,[20],inactive
